About 7,500 (2.1%) of roughly 360,000 compounds were called active. Inconclusive results (about 8%) are left out. Shown is part of a subset that was picked to be rich in actives. Values without a mark were called inactive. Calls follow the shape of the dose curve; as a rule, active = well fitted cell-killing curve with a large enough effect; inconclusive = small, poorly fitted or top-dose-only effect, or effect the other way, or another doubt; inactive = no such curve, though single readings can be large or run the other way.
Experiment: qHTS for induction of synthetic lethality in tumor cells producing 2HG: qHTS for the HT-1080-IDH1KD cell line;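 as to activity, negative = toxicity: 0% = DMSO wells and -100% = cell-free medium wells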
Settings: HT-1080 IDH1 knockdown viability, ATP luminescence, 48 h; series mostly up to 46.1 µM; activity, negative = toxicity: at the top concentration
In short: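 Knockdown cells (IDH1KD HT-1080) received compounds 2 h after plating at 750 cells/well and were kept 48 h at 37 °C in 5% FBS RPMI. A CellTiter-Glo luminescence read gave % activity for curve fitting.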
Potency is read from the fitted curve at half-maximal effect.

Structure (SMILES)	activity, negative = toxicity	Potency
CCCCCn1c(SCCC(C)C)nc2c1c(=O)[nH]c(=O)n2C	–	20.6 µM (active)
Cc1ccc(NC(=O)COC(=O)CN2CCSC2=O)cc1F	2.76%	–
O=[N+]([O-])c1ccc(N2CCOCC2)cc1	-1%	–
CCCNC(=O)C[C@@H]1CC[C@@H]2[C@H](COC[C@H](O)CN2C(=O)c2cc(Cl)cc(Cl)c2)O1	16.4%	–
Cc1ccc2nc(-c3ccncc3)cc(C(=O)Nc3ccc4c(c3)OCCO4)c2c1	–	9.2 µM (active)
Cn1c(NCc2cccnc2)nc2cc(-c3ccc(F)cc3)sc2c1=O	0.818%	–
COc1ccc(CS(=O)/C(Cl)=C(/Cl)C(=O)Nc2ccc(OC)nc2)cc1 (configuration not stated)	–	18.4 µM (active)
NS(=O)(=O)c1ccc(CCNc2nc(C(F)(F)F)nc3ccccc23)cc1	-22.2%	–
Cc1[nH]n(-c2ccc(Cl)cc2)c(=O)c1/C=N/n1c(C)nc2ccccc2c1=O	–	16.4 µM (active)
Cc1ccccc1N1C(=O)C2ON(c3ccccc3)C(c3ccncc3)C2C1=O (configuration not stated)	4.69%	–
COc1ccc(OC)c(Cc2nnc(CCC(=O)NC3CCCC3)o2)c1	11.3%	–
Cc1ccc(-c2c(N)nc3ncccn23)cc1	9.85%	–
Cc1cccc(-c2nc(Nc3ccc(O)cc3)c3ccccc3n2)c1	–	11.6 µM (active)
COc1ccc(-c2cnc3c(c2)C(=O)N([C@H](C)CO)C[C@@H](C)[C@H](CN(C)Cc2ccccc2)O3)cc1	-1.8%	–
COc1ccc(C(O)c2nc(-c3ccc(OC)nc3)cs2)cc1 (configuration not stated)	5.6%	–
O=c1c2c3c(sc2n(CCN2CCCC2)c(=O)n1Cc1ccccc1)CCCCC3	-0.168%	–
Nc1nc(Nc2ccccc2F)nc(NC2CCCCC2)c1[N+](=O)[O-]	–	18.4 µM (active)
COc1cccc(C(O)c2ncc(-c3ccc4ccccc4c3)[nH]2)c1 (configuration not stated)	0.29%	–
CNc1cncc(-c2ccc(NS(C)(=O)=O)cc2)n1	–	5.8 µM (active)
CC(C)(C)N1C(=O)c2c(C(=O)OCc3ccccc3)[nH]c(-c3ccccc3)c2C1=O	17.4%	–
CC1CN(C(=O)CCC(=O)NCCCN2CCC(Cc3ccccc3)CC2)c2cc(Cl)ccc2O1 (configuration not stated)	–	16.4 µM (active)
CC1CN(C(=O)c2cccc(NS(=O)(=O)c3ccc(Br)cc3)c2)CC(C)O1 (configuration not stated)	-2.09%	–
Cc1cc(C)c2cc(C#N)c(N3CCNCC3)nc2c1	1.86%	–
Cc1cccc(N(CC(=O)N2CCCC2)S(C)(=O)=O)c1C	0.0682%	–
CCOC(=O)[C@]12CCCC=C1N(CCC1=CCCCC1)C(=O)[C@H](CC(=O)N1CCN(C(=O)c3ccco3)CC1)C2	-9.21%	–
C/C(=N\NC(=S)NC(C)C)c1ccc(C(C)(C)C)cc1	–	16.4 µM (active)

Structure (SMILES)	activity, negative = toxicity	Potency
Cc1onc(-c2c(Cl)cccc2Cl)c1C(=O)NNC(=O)c1c(-c2c(Cl)cccc2Cl)noc1C	-11%	–
COc1ccc(CCNC(=S)N2CCN(S(=O)(=O)c3ccc(Cl)cc3)CC2)cc1	-13.5%	–
CC1CCN(C(=O)CSc2nnc(-c3ccco3)n2N)CC1	9.04%	–
CC(C)CCOc1ccc(C(=O)Nc2cc(S(=O)(=O)N3CCOCC3)ccc2N2CCOCC2)cc1	-1.56%	–
CC(=O)Nc1ccc(C=CC(=O)c2ccc([N+](=O)[O-])cc2)cc1	6.51%	–
NC(=S)NN=Cc1ccc(OC(=O)COc2cc(Cl)c(Cl)cc2Cl)cn1	–	7.31 µM (active)
Cc1ccccc1C(=O)Nc1ccccc1NC(=O)c1ccccc1C	0.652%	–
COc1ccccc1NC(=O)[C@H](COCc1ccccc1)NC(=O)OC(C)(C)C	-8.92%	–
Cc1ccc(NC(=S)N(CCCN2CCC(C)CC2)Cc2ccco2)cc1	-5.45%	–
C[C@@H]1CN([C@@H](C)CO)S(=O)(=O)c2ccc(C#Cc3cccc(F)c3)cc2O[C@H]1CN(C)S(=O)(=O)c1cn(C)cn1	-3.82%	–
CCc1ccccc1OCC(=O)Nc1ccc(C)c(S(=O)(=O)N2CCCCCC2)c1	-17.9%	–
CCCc1c(C)nc2scc(-c3ccc(Cl)cc3)n2c1=O	13.9%	–
CCOC(=O)/C(C#N)=C/c1cn(CCC(=O)O)nc1-c1ccc(Br)cc1	-2.79%	–
O=C(Nc1ccccc1)c1ccccc1Br	10.7%	–
Cc1[nH]n(-c2ccc([N+](=O)[O-])cc2)c(=O)c1C=NCCN1CCN(C(=O)c2ccccc2F)CC1	-28.4%	–
C/C(=N\NC(=S)NCc1ccccc1)c1ccc(Cl)cc1	-0.853%	–
COc1ccc(NC(=O)/C(C#N)=C\c2cc(OC)c(OCc3ccc(C(=O)O)cc3)cc2Br)cc1	10.1%	–
CCCCc1c(-c2ccc(Br)cc2)ncn1CCc1ccccc1OC	–	7.31 µM (active)
O=C(c1cc(C2CCCCN2S(=O)(=O)c2ccccc2)on1)N1CCOCC1 (configuration not stated)	19.8%	–
CCOC(=O)C1CCN(C(=O)Nc2ccc(C)c(Cl)c2)CC1	-4.51%	–
C[C@@H]1CN([C@@H](C)CO)C(=O)c2cc(Br)cnc2O[C@@H]1CN(C)C(=O)C1CCCCC1	19.4%	–
C[C@H]1Cn2cnc(C(=O)N[C@@H](Cc3c[nH]c4ccccc34)C(=O)OC(C)(C)C)c2C(=O)N1	12.4%	–
O=c1[nH]c2ccccc2n1C1CCN(CCOc2ccccc2)CC1	-17.5%	–
O=C1/C(=C\c2ccc([N+](=O)[O-])cc2)CS(=O)(=O)C/C1=C/c1ccc([N+](=O)[O-])cc1	–	3.66 µM (active)
CSc1ncc(Sc2ccccc2)c(C(=O)O)n1	12.7%	–
COC(=O)C1(C(=O)OC)C/C=C\CN(S(=O)(=O)c2ccccc2[N+](=O)[O-])CCC1	6.9%	–

Structure (SMILES)	activity, negative = toxicity	Potency
CC(=O)c1cccc(NC(=S)N2CCCC2)c1	11.1%	–
O=C(NCc1ccc(F)cc1)c1cc(C2CCCCN2C(=O)C2CCCCC2)on1 (configuration not stated)	-11.2%	–
O=C(COC(=O)c1cc[n+]([O-])cc1)Nc1ccc(Cl)c(C(F)(F)F)c1	0.909%	–
O=[N+]([O-])c1ccccc1/C=C/CN1CCCC(CO)C1 (configuration not stated)	-11.4%	–
COc1ccc(Cn2c(=O)[nH]c3cc(C(=O)N4CCN(C(=O)c5ccco5)CC4)ccc3c2=O)cc1	3.12%	–
CC(=O)C[C@@H]1OC[C@H](CO)N1S(=O)(=O)c1ccc(C)cc1	22.6%	–
O=C(c1cccc([N+](=O)[O-])c1)N1CCN(Cc2ccccc2)CC1	15.1%	–
O=C(CCCOc1ccc(Cl)cc1Cl)NNC(=O)C1CCC1	-11.3%	–
COc1ccccc1N1CCN(C(=O)c2cc(=O)c3cc(C)cc(C)c3o2)CC1	–	0.0103 µM (active)
O=C(NC(c1ccc(-c2ccccc2)cc1)c1cnccn1)C1CCN(CCOc2ccc(Cl)cc2Cl)CC1 (configuration not stated)	–	14.6 µM (active)
COc1cccc(CN2CCC(C(=O)NC(c3ccc4c(c3)OCO4)c3ccccn3)CC2)c1 (configuration not stated)	-8.81%	–
O=S1(=O)CC(N2CCSCC2)CN1Cc1cn(Cc2cccc(Cl)c2)nn1 (configuration not stated)	1.27%	–
COC(=O)c1ccc(NC(=O)c2ccccc2NS(=O)(=O)c2ccccc2)cc1	–	11.2 µM (active)
COc1ccc(S(=O)(=O)NCCCc2ccccc2)cc1	12.5%	–
O=C(c1ccccc1)N1CCN(c2cc(-c3ccccc3)nc3cc(-c4cccc(Cl)c4)nn23)CC1	8.08%	–
C=CCN(CC=C)S(=O)(=O)c1ccc(C(=O)Nc2nc3c(s2)CCc2ccccc2-3)cc1	–	14.6 µM (active)
Cc1ccc(NC(=S)N(CCN2CCCCC2)Cc2ccco2)cc1C	-5.58%	–
COc1cccc(CNC(=O)[C@@H]2CCCN2C(=O)[C@@H]2CCCN2C(=O)c2ccccc2)c1	9.12%	–
NC(=O)N1CCCC1C(=O)Nc1ccc(Cl)c(Cl)c1 (configuration not stated)	5.56%	–
COc1ccc(-c2ccc3[nH]c4c(c3c2)CCN2C[C@H]3[C@H](C)ON(C)[C@H]3C[C@@H]42)cc1	-27.7%	–
CC(C)n1ncc2c(C(=O)N3CCN(Cc4cccs4)CC3)cc(C3CC3)nc21	-11.7%	–
O=C(Nc1ccc2c(c1)OCCO2)C(C1CC1)N1CCC(Cc2ccccc2)CC1 (configuration not stated)	-22%	–
CCCCOC(=O)Nc1nccs1	5.67%	–
COc1cccc(-c2cnc(C(O)c3ccccc3OC)[nH]2)c1 (configuration not stated)	21%	–
COc1cc(OC)cc(C(=O)N[C@H](C(=O)NNC(=O)c2ccc(Br)cc2)C(C)C)c1	-0.904%	–
Cc1cc(S(=O)(=O)Nc2ccc(C(=O)NCC(c3ccco3)N3CCCC3)cc2)ccc1F (configuration not stated)	-2.76%	–

Structure (SMILES)	activity, negative = toxicity	Potency
COc1ccc(NC(=O)COC(=O)C2COc3ccccc3O2)cc1 (configuration not stated)	4.67%	–
COC(=O)c1cn(CC(=O)NCc2cccs2)c2ccccc12	-28%	–
COc1ccc(-c2csc(Nc3ccc(O)cc3)n2)cc1	–	6.51 µM (active)
O=C1NC[C@H](CCCCN2C[C@H](Cc3ccc(O)cc3)N(CC3CCCCC3)C(=O)C2=O)N(CCc2ccccc2)C1=O	8.08%	–
O=c1cc(CN2CCCCCCC2)c2c(ccc3ccccc32)o1	0.659%	–
Cc1cc(C)c2c(=O)n3c(nc2c1)C(CC(C)C)NC(=O)c1cc2ccccc2cc1-3 (configuration not stated)	-0.851%	–
CCCCCNC(=O)C(c1ccc(OC)cc1)n1c(=O)c(-c2ccccc2)nc2ccccc21 (configuration not stated)	-17.2%	–
CCNC(=O)C1(C)CCN(C(=O)c2ccccc2)C1 (configuration not stated)	4.67%	–
CCN1CCC(O)(/C=C/c2ccc(C)cc2)C(C(=O)/C=C/c2ccc(C)cc2)C1 (configuration not stated)	–	11.6 µM (active)
COc1ccc(CN(C)C(=O)CC(c2ccccc2)c2ccccc2)cc1	-14.7%	–
CCOC(=O)Cc1ncccc1C(=O)Nc1ccc(OC(F)(F)F)cc1	–	20.6 µM (active)
COc1ccc(C2=NN(c3ccccc3)C(c3cccs3)C2)cc1 (configuration not stated)	-0.443%	–
CCCCC[C@H](C)N1C[C@@H](COCc2ccccc2)Oc2cc(N3CC[C@@H](N(C)C)C3)ccc2S1(=O)=O	–	18.4 µM (active)
COc1cc(/C=C2\Oc3ccc(C#Cc4ccc(O)cc4)cc3C2=O)cc(OC)c1	-24.1%	–
CC(C)(C)NC(=O)NC(=O)COC(=O)Cc1ccc(Cl)cc1Cl	-14.2%	–
COc1ccc(Br)cc1/C=N/NC(=O)c1cccc(S(=O)(=O)N2CCOCC2)c1	-20.3%	–
CC(=O)NC(c1cccc(F)c1)c1nc(-c2cccc(F)c2)cs1 (configuration not stated)	0.603%	–
O=C(NNC(=O)c1ccc(Cl)nc1)c1ccc(Br)cc1	15.7%	–
Brc1ccc2ncnc(NCc3cccnc3)c2c1	-15.5%	–
O=C1c2ccccc2C(=O)N1CCC#Cc1ccc2cc(C3(O)CCCCC3)oc(=O)c2c1	12.8%	–
Nc1cc(=O)c2[nH]cnc2[nH]1	-25.5%	–
O=C(CSc1nc2cccc(F)c2c(=O)n1-c1ccccc1)Nc1ccc2c(c1)CCC2	18.2%	–
Nc1cc(C(=O)N2CCN(c3ccccc3Cl)CC2)ccc1N1CC2CC(C1)c1cccc(=O)n1C2 (configuration not stated)	0.978%	–
CCS(=O)(=O)Nc1ccc(C2=NN(C(C)=O)C(c3cccs3)C2)cc1 (configuration not stated)	–	16.4 µM (active)

From PubChem BioAssay AID686971 (National Center for Advancing Translational Sciences (NCATS), 2013)
